Experiments:
Test in all cases: PBM binding z-score (relative to random genomic background probes); higher = stronger binding; sequences stand for … in GC…GCGATTGACAGCGTAGAATGAAGG
[1] = test system: PPARg:RXRa DBDmut IVT, anti-RXR (DBD mutation: RXRa K156A/R161A, NR concentration 270 nM, RXRa partner concentration 90 nM)
In short: (§1)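 Binding z-scores were set against random background probes. The data came from custom Agilent 4×180K protein-binding microarrays carrying double-stranded probes with 34-nt variable regions, incubated 1 h with ligand-free nuclear receptor dimers. Partner-specific antibodies detected binding, and scanned fluorescence was regression-normalized.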

[2] = test system: PPARg:RXRa IVT, anti-PPARg (NR concentration 270 nM, RXRa partner concentration 90 nM)
In short: as §1

[3] = test system: PPARg DBDmut:RXRa IVT, anti-PPARg (DBD mutation: PPARg1 K132A/R137A, NR concentration 270 nM, RXRa partner concentration 90 nM)
In short: as §1

[4] = test system: PPARg DBDmut IVT, anti-PPARg (DBD mutation: PPARg1 K132A/R137A, NR concentration 270 nM)
In short: as §1

[5] = test system: PPARg homodimer (NR concentration 180 nM)
In short: as §1

[6] = test system: PXR:RXRa (NR concentration 270 nM, RXRa partner concentration 90 nM)
In short: as §1

[7] = test system: PXR homodimer (NR concentration 270 nM)
In short: as §1

[8] = test system: RARa:RXR (NR concentration 270 nM, RXRa partner concentration 90 nM)
In short: as §1

[9] = test system: RARa homodimer (NR concentration 270 nM)
In short: as §1

[10] = test system: RARb:RXRa (NR concentration 270 nM, RXRa partner concentration 90 nM)
In short: as §1

Sequence	PBM binding z-score [1]	PBM binding z-score [2]	PBM binding z-score [3]	PBM binding z-score [4]	PBM binding z-score [5]	PBM binding z-score [6]	PBM binding z-score [7]	PBM binding z-score [8]	PBM binding z-score [9]	PBM binding z-score [10]
GCTGCTAGTTCAGGTTGGTCAGCTAACGGGTACG	-0.103	-0.56	-0.826	-0.845	-0.918	-0.166	0.0964	-0.23	-0.341	1.01
CCTTACGGGTCACTCCAGGTTATAGGATCGGAGT	2.49	4	0.265	0.385	1.86	5.21	0.588	4.1	0.817	3.8
GCGACTGGGGAATCAGCAGGTTACCATAACTTAA	0.44	0.213	-0.564	-0.355	-0.3	-0.375	-0.366	-0.13	-0.219	-0.211
AGTCAAAGTTCATCTAGGTAACGTACGATATGCT	1.04	4.13	1.4	2.09	2.4	5.22	6.7	3.95	1.06	5.06
TCGAGTAGGTTACCAATGGGGCGTTCAGCTTTCT	3.2	2.46	-0.504	-0.846	0.122	-0.176	-0.801	0.167	-0.443	0.773
CCTATTAGTTGACCATAAGGGCAAACGAAGCTCG	0.266	0.555	0.151	0.588	1.58	0.75	0.863	1.02	1.31	1.52
AATTCAGGGTCATCGTAGGCCAGAGTACGCACAG	3.42	4.57	2.45	3.09	2.85	5.49	1.43	5.54	1.45	4.45
AGAATGAGGTTATTAAGATCGGGGAATTGCGGTC	2.65	2.39	0.666	-0.0579	0.639	1.23	0.366	1.26	0.527	1.37
TATACAGGGTCAAAGGCCAGAGTACGAATGTCGA	2.36	5.11	2.18	1.49	2.55	4.55	0.583	5.75	0.928	4.5
TTACCAAGGTGAAAGTCGTTGATCCCTCTGTAGA	1.87	2.87	0.179	0.266	-0.0514	0.456	-0.651	1.1	-0.221	1.67
CATACAGGGTTAGCTAGGCCAGAGTAGGGACGGC	-0.169	0.541	-0.056	-0.72	-0.367	-0.275	-0.684	0.13	-0.529	1.07
ATCTCTAGGTAAGACTCAGTCCAGTGAAGAACGC	1.91	1.22	-0.449	2	0.717	-0.0905	0.481	-0.0301	0.973	0.0795
TCTTGTAGATCAACAGGAGGTTAAGGAAGATCGA	1.4	0.448	1.51	0.495	0.156	0.485	-0.267	0.702	0.0704	0.516
TATACAGGGTCAAAGGCCTGAGTACGAATGTCGA	2.08	4.32	3.81	3.06	4.01	3.86	0.321	5.15	1.29	4.2
ATCTCTAGGTTACAAGTTCAGTGAAAGAGAGGAC	4.27	4.41	1.99	3.28	2.22	2.38	2.41	2.03	1.88	2.69
TCTCGGAGGAGACGAAGGTCAGAGCTTTCCAGAG	0.916	-0.157	-0.48	-1.43	0.692	1.01	-0.222	1.5	-0.817	2.37
TCTACAGGGTCAAAGGCCAGAGTACGAATGTCGA	2.69	4.11	0.545	0.757	1.6	4.1	0.202	5.76	0.385	4.29
TTACCATGGTGAGCTGAGGTCGTTGATCCAACTC	-0.23	0.397	-0.517	-0.449	-0.916	1.87	-0.0892	1.14	-0.905	0.272
AGAATGAGGTTATACGTAGATAAGGGAAGAAAGT	2.89	2.2	1.07	1.1	0.963	1.17	0.795	1.65	0.439	1.37
TCTGCTAGGTCAACGATGGTTAGCTAATCTGCTA	4.04	4.11	0.206	0.0855	0.625	1.24	-0.803	2.11	-0.888	4.14
ACTAGCAGGCCAAGGGTCACGCAAGATTAGTCCG	1.52	4.53	0.585	-0.153	2.62	4.25	-0.0194	5.33	0.787	4.2
CAGCCTAGGTCAAGGCCAGTATAGGAGGAACGTT	2.48	2.33	-0.75	-0.631	0.784	1.3	-0.176	1.93	-0.377	4.07
CCTGACAGGTGAGAAGGTAACTCAGCCTCGATTA	1.12	0.913	-0.717	-0.671	0.832	-0.216	-0.0629	0.621	-0.07	0.751

Reference: the supplement of paper PMC6555819
